JMJD2A Tudor – blocks the human JMJD2A Tudor domain; AlphaScreen JMJD2A-Tudor / H3K4me3 peptide binding; 390,000 tested, 4.4% active; Potency, µM (top dose mostly 114 µM), for inactives: top-dose activity change, negative = inhibition, usual class: inhibitors; AID 504339; note: % is set by controls: 0 for no effect and ±100 for the full control effect; nearly all actives have a fitted effect of over 50% in size
G9a block – blocks human histone lysine methyltransferase G9a; G9a H3K9 monomethylation, AlphaScreen, 2 h; Potency, µM (series often up to 102 µM), for inactives: top-dose activity, negative = inhibition, actives largely listed as inhibitors; 350,000 tested, 8.8% active; AID 504332; note: % is set by controls: 0 for no effect and ±100 for the full control effect; nearly all actives have a fitted effect of over 75% in size
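Enzyme 20 nM + cpd, 15 min RT; add b-H3K9 pep 500 nM / SAM 20 uM; 2 h RT; anti-H3K9me1 Ab 0.5 ug/mL + SA donor / anti-rabbit acceptor beads 20 ug/mL each, 10 min; AlphaScreen read.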
L3MBTL1 block – inhibitors of human L3MBTL1; Potency, µM (titrated, usually from 57.1 µM), inactives show top-dose activity, negative = inhibition, actives largely listed as inhibitors; AlphaScreen L3MBTL1–H3K9me1 peptide binding; 230,000 tested, 0.66% active; AID 485360; Q9Y468; note: % is set by controls: 0 for no effect and ±100 for the full control effect; nearly all actives have a fitted effect of over 60% in size
Target sequence (Q9Y468 whole entry, looked up): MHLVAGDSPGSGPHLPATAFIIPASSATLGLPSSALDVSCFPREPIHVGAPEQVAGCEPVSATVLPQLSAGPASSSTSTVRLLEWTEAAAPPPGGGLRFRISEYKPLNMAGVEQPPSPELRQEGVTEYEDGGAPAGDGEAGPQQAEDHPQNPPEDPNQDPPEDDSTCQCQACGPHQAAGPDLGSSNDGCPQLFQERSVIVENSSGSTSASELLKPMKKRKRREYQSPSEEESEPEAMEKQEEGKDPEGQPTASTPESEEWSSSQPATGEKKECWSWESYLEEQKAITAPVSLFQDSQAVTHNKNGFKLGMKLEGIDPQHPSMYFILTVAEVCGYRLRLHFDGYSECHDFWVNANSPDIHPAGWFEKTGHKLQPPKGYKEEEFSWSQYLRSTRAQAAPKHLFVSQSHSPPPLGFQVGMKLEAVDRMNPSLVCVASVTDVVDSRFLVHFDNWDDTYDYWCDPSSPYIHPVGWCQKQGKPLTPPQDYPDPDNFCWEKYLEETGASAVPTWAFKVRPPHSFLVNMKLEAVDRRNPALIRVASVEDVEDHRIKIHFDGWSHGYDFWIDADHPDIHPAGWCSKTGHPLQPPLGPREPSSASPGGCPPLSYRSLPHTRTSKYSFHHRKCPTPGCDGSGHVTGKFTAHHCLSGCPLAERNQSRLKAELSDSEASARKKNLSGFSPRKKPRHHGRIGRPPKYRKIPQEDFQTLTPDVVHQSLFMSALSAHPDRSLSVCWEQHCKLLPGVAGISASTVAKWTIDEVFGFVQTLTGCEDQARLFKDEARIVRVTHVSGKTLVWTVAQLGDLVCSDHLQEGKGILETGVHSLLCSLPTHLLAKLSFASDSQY
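AlphaScreen assay: L3MBTL1 (50 nM final) was preincubated 30 min at room temperature with biotinylated H3(1-15)K9me1 peptide (75 nM final), then 30 min with library compounds; streptavidin donor and nickel chelate acceptor beads (10 ug/mL final) added, 30 min dark.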
Sfp PPTase inh – blocks B. subtilis Sfp PPTase activity; AID 1490; Biochemical Sfp PPTase activity, qHTS; Potency, µM, for the others: largest response in the series, negative = inhibition, actives largely listed as inhibitors; Q9F4F7; 310,000 tested, 3.5% active;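 note: the enzyme is Sfp with the accession as filed and its product quenches rhodamine fluorescence; 0% = enzyme reaction without inhibitor and -100% = no enzyme wells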
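With Hepes-Na pH 7.6 buffer containing 10 mM MgCl2, Sfp (15 nM) modified BHQ-2-YbbR (12.5 uM) using rhodamine-CoA (5 uM). Two reads 30 minutes apart at 525/598 nm yielded each well's rate.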
HP1b chromo inh – HP1-beta chromodomain-methylated histone interaction inhibition. P83916. AlphaScreen HP1-beta / biotin-H3K9me3 peptide binding. Potency, µM (titrated, usually from 114 µM), without a hit: at the highest dose activity change, negative = inhibition, most hits filed as inhibitors. 390,000 tested, 0.56% active; note: nearly all actives have a fitted effect of over 70% in size
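HP1-beta protein (50 nM final) preincubated 30 min at room temperature with biotinylated H3(1-18)K9me3 peptide (50 nM) in PBS pH 7.4, 0.01% Tween-20, then compound added for 30 min. AlphaScreen streptavidin donor/nickel chelate acceptor beads (10 ug/mL final), 30 min dark, luminescence read.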
BAZ2B inh – BAZ2B (human) inhibition; Q9UIF8; AlphaScreen BAZ2B-H3K14Ac peptide displacement; Potency, µM (highest dose often 114 µM), inactives show at the highest dose activity change, negative = inhibition, actives largely listed as inhibitors; 360,000 tested, 4.4% active; note: % is set by controls: 0 for no effect and ±100 for the full control effect; nearly all actives have a fitted effect of over 60% in size
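Inhibition is scored as reduced AlphaScreen emission. The BAZ2B/b-H3(5-23)K14Ac complex (50 nM each) in PBS pH 7.4, 0.01% Tween-20 meets compound (up to 110 uM) for 30 min at RT before bead addition.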
Numbers without * were called inactive; ? = inconclusive; · = not tested or not shown; [ ] = another dose, or the depositor's remark. This is a sample that favours compounds with a hit; in the whole collection about 12% have one here. Calls come from the whole dose curve; as a rule, active = well fitted curve in the direction sought with a large enough effect; inconclusive = small, poorly fitted or top-dose-only effect, or another doubt; inactive = no such curve, though single readings can be large; an effect the other way counts as inactive or inconclusive. Potency is the fitted concentration of half-maximal effect.

SMILES	JMJD2A Tudor	G9a block	L3MBTL1 block	Sfp PPTase inh	HP1b chromo inh	BAZ2B inh
Oc1c(/C=N/Nc2cccc3cccnc23)ccc2ccccc12	-22.2%	?	-2.3%	-7.3%	39.5%	-1.0%
CC(=O)CSc1nc2c(c(=O)[nH]c(=O)n2C)n1Cc1cccc(Br)c1	-21.9%	22.4µM*	0.0%	44.7µM*	-7.6%	-3.5%
O=C(CCN1C(=O)/C(=C/c2ccccc2Cl)SC1=S)Nc1ccccc1C(=O)O	?	25.1%[2.33 µM]	·	0.9%	-9.6%	35.5µM*
CC1CCN(CCNC(=O)c2ccc3c(=O)n(Cc4ccc(Cl)cc4)c(=S)[nH]c3c2)CC1	-15.7%	11.1%	·	-17.7%	28.1%	?
CN(C)c1ccc(NS(=O)(=O)c2cc(Cl)ccc2Cl)cc1	56.2µM*	8.91µM*	-17.8%	-3.5%	50.1µM*	35.5µM*
Cc1ccc(N2C(=O)[C@@H]3C(c4cccnc4)=NO[C@@H]3C2=O)cc1	-20.6%	-14.8%[12.7 µM]	33.2%	50.1µM*	21.8%	-4.8%
COCCn1c(-c2ccc(OC)cc2)c(-c2ccc(OC)cc2)oc1=O	-14.4%	-20.6%[2.33 µM]	·	-6.2%	-12.1%	35.5µM*
Cc1c(Cl)cccc1NC(CC(=O)c1ccccc1)C(=O)OCC(=O)c1cccs1 (configuration not stated)	-8.3%	35.5µM*	-4.6%	8.91µM*	33.7%	7.4%
Cc1cccc(C)c1N1CCN(CCn2c(=S)[nH]c3ccccc3c2=O)CC1	-14.1%	·	1.0%	6.7%	30.3%	2.4%
COc1ccccc1-c1nnc(SCC(=O)Nc2oc(C)c3c(C)n[nH]c(=O)c23)n1C	-3.4%	5.01µM*	2.7%	·	40.6%	-1.8%
C#CCCc1cscc1/C=[N+](\[O-])c1ccc(C(=O)OCC)cc1	50.1µM*	7.2%[0.501 µM]	-4.4%	·	?	-33.2%
CN(C)CCCNC(=O)c1ccc(/C=N/O)nc1	1.41µM*	-4.8%	17.8%	8.8%	-31.0%	10.3%
COC(=O)c1ccc(C(NC(=O)OCc2ccccc2)/C(C)=C/[C@@H](C)C(=O)NCc2cc(F)cc(F)c2)cc1 (some centres not stated)	·	·	·	19.4%	·	·
CCCCN(C(=O)c1cc(CN2C(=O)c3ccccc3C2=O)ccc1OC)c1c(N)n(CC(C)C)c(=O)[nH]c1=O	-5.7%	·	·	·	26.3%	·
CCC(C)n1c(S(=O)(=O)O)nc2ccccc21 (configuration not stated)	-13.2%	79.4µM*	·	-8.6%	32.8%	?
CC(=O)Nc1ncc2c(n1)CC(c1ccco1)CC2=O (configuration not stated)	-6.6%	-10.1%	·	-9.8%	44.3%	-2.8%
O=C(CSc1n[nH]c(-c2ccccc2)n1)NCc1cccc(C(=O)O)c1	-10.3%	·	13.6%	1.0%	12.4%[57 µM]	-7.4%
COc1cc(CC2COC(c3ccc(O)c(OC)c3)C2COC(C)=O)ccc1O (configuration not stated)	50.1µM*	?	·	-0.2%	?	39.8µM*
Nc1cc(Cl)ccc1N1CCCC1	?	14.1µM*	8.4%	-5.6%	-15.8%	?
Cc1ccc2nc(-c3cccnc3)cc(C(=O)Nc3ccc(F)cc3C)c2c1	-1.1%	12.8%[59 µM]	5.6%	-0.4%	23.7%	-8.1%
Cc1nnc(N/N=C/c2ccc(-c3ccccc3F)o2)n1N	-23.1%	39.8µM*	·	44.7µM*	4.1%	-1.4%
Cc1ccc(-c2nn(-c3ccccc3)cc2C(=O)NCC(c2cccs2)N2CCOCC2)cc1 (configuration not stated)	-13.5%	27.9%[0.501 µM]	-7.7%	·	0.2%	-5.6%
COc1ccc(NC(=O)CSc2ccc(-c3ccco3)nn2)cc1OC	-23.6%	?	·	44.7µM*	21.7%	-24.1%
CCNC(=O)COC(=O)c1cc(-c2ccc(OC)cc2)nc2ccccc12	-5.1%	44.5%[12.7 µM]	15.3%	-6.0%	43.0%	8.2%
Cc1cc(NCCCCO)n2c(nc3ccccc32)c1C#N	-6.3%	2.4%[59 µM]	-3.5%	-10.6%	11.3%	?
COCCOC(=O)C1=C(C)NC(=O)NC1c1ccco1 (configuration not stated)	-14.2%	·	-29.9%	-1.0%	0.0%	?
COc1cccc2cc(C(=O)N3CCC(C)CC3)c(=O)oc12	-9.2%	50.1µM*	1.7%	-11.3%	47.6%	-4.8%

Assay outcomes from PubChem BioAssay.
